Shown are actives, neighbours in structure and some others; about 1.8% of the full set was active somewhere.
PTHR1 ag – activates the human parathyroid hormone receptor PTHR1 | Q03431 | HEK293 GP2 PTHR1 cells, GloSensor cAMP luminescence, 1 h | Potency, µM (top dose mostly 115 µM), inactives show at the highest dose activation, most hits filed as activators | hit rate 0.075% among 410,000 | AID 743266; note: nearly all actives have a fitted effect of over 55% in size
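HEK-293-derived GP2 cells expressing PTHR1 and a GloSensor cAMP reporter, 3,000/well, plated overnight, given luciferin plus IBMX (each 0.5 mM as added) for 1 h at 37 °C, then compound for 1 h at 37 °C. Luminescence was read after 15 min at room temperature.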
HEK293 tox – cytotoxic in the GLP-1 receptor inverse agonist counter-screen; HEK293 cAMP-luciferase reporter cells, luminescence, 24 h; hit rate 0.13% among 410,000; Potency, µM (titrated, usually from 38.3 µM), for the others: at the top dose activity change, negative = inhibition, actives largely listed as inhibitors;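 note: loss of luciferase light is scored as toxicity; % is set by controls: 0 for no effect and ±100 for the full control effect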
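Step one: seed cells (200 cells/uL, DMEM with 10% Nu serum, 1% pen-strep). Step two: 12-hour incubation at 37 deg C. Step three: pin 23 nL compound, incubate 24 hr. Step four: add luciferase reagent, read luminescence 12 min later.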
GCN5L2 inh – inhibitors of human GCN5L2 histone acetyltransferase. GCN5L2 HAT assay, ThioGlo1 CoA-SH fluorescence. Potency, µM (top dose mostly 58.9 µM), without a hit: at the highest dose activity change, negative = inhibition, actives largely listed as inhibitors. hit rate 0.21% among 390,000; note: % is set by controls: 0 for no effect and ±100 for the full control effect
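Compounds, pin-transferred from DMSO stocks, meet 20nM GCN5L2 for 15 min before the reaction begins with H3(1-25) peptide (75uM) and acetyl-CoA (70uM). Thiol-reactive ThioGlo1 reports CoA release over 20 min at room temperature.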
RGS4 inhibitor – blocks human RGS4-accelerated GTP hydrolysis | AID 504845 | Transcreener GDP fluorescence polarization, RGS4-accelerated GTP hydrolysis | Potency, µM (doses to about 114 µM), without a hit: top-dose activity change, negative = inhibition, hits mostly inhibitors | hit rate 0.039% among 390,000 | P49798; note: % is set by controls: 0 for no effect and ±100 for the full control effect; nearly all actives have a fitted effect of over 75% in size
Target sequence (P49798 whole entry, looked up): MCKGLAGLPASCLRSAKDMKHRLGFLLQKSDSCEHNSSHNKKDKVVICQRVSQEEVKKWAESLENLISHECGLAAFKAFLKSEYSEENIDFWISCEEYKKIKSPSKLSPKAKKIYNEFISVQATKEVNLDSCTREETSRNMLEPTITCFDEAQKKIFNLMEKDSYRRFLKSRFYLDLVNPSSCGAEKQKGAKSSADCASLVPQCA
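MLSMR compounds (23 nl, pin-transferred) preincubated 10 min at room temperature with a 500nM (2x) first reagent, then RGS4 at 900nM (2x) plus Transcreener GDP mix added; fluorescence polarization (620/688 nm) read before and after 90 min at 30 °C.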
GLP1R inv ag – inverse agonists of human GLP-1 receptor; P43220; HEK293 GLP-1R CRE-luciferase, luminescence, 24 h; GLP-1R form is constitutively active; Potency, µM (doses to about 38.3 µM), for the others: top-dose activity change, negative = inhibition, usual class: inhibitors; hit rate 1.6% among 410,000; AID 624417; note: % is set by controls: 0 for no effect and ±100 for the full control effect; nearly all actives have a fitted effect of over 55% in size
Target sequence (P43220 whole entry, looked up): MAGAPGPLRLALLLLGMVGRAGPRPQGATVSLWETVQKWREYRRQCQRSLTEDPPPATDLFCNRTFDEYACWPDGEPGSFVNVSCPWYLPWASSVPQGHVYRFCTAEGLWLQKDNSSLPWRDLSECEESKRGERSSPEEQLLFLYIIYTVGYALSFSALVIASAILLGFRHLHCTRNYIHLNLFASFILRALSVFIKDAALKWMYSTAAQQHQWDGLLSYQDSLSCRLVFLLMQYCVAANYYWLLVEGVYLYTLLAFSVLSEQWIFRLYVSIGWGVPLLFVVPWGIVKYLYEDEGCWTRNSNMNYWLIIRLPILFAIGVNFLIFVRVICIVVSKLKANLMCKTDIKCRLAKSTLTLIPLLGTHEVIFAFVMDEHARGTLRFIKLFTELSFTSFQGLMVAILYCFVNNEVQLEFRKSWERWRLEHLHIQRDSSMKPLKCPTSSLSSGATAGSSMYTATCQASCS
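Inverse agonism was detected as reduced cAMP-driven luciferase luminescence after 24 h compound treatment. The cells were HEK293 clones expressing constitutively active human GLP-1R with the reporter. Reporter-only and GPR119 cell lines served as counterscreen controls.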
GLP-1R agonist – activates the human GLP-1 receptor | P43220 | HEK293 GLP-1R CRE-luciferase, luminescence, 4-6 h; cells express a hypersensitive GLP-1R form | Potency, µM (titrated, usually from 45.6 µM), for the others: at the highest dose activation, hits mostly activators | hit rate 0.007% among 380,000; note: % of control where 0% means no effect
* marks the source's active call; other numbers are inactive results; i = inactive; ? = inconclusive; . = no result given; ! = not confirmed by another sample; [ ] = dose if it differs, or a comment. Calls come from the whole dose curve; as a rule, active = well fitted curve in the direction sought with a large enough effect; inconclusive = small, poorly fitted or top-dose-only effect, or another doubt; inactive = no such curve, though single readings can be large; an effect the other way counts as inactive or inconclusive. Potency is the fitted concentration of half-maximal effect.

SMILES	PTHR1 ag	HEK293 tox	GCN5L2 inh	RGS4 inhibitor	GLP1R inv ag	GLP-1R agonist
c1ccc(Cn2cc(CN3CCCCO3)c(-c3ccc4c(c3)OCO4)n2)cc1	-32.8%	-9.1%	-6.8%	11.2%	11.2µM*	2.9%
CC1=NN(C(=O)COc2ccccc2C)C(O)(c2ccc(Cl)cc2)C1 (stereo not given)	i	?	17.5%	-6.4%	10µM*	-5.3%
CCN(CC)S(=O)(=O)c1cccc(NC(=O)CCNC(=O)c2ccc([N+](=O)[O-])cc2)c1	?	1.9%	47.3%	12.8%	-9.8%	-0.4%
CCC(C)(C)n1nnnc1CN(Cc1cccs1)Cc1cc2cc(OC)ccc2[nH]c1=O	i	?	-7.3%	-2.0%	43.9%	-1.3%
CCCCOP(=O)(OCCCC)C(Nc1ccccc1)c1ccc2c(c1)OCO2 (stereo not given)	-11.9%	-8.2%	-6.7%	-20.3%	7.94µM*	-31.8%
Cc1ccccc1NC(=O)CCc1c(C)nc2c(c1C)c(=O)n(C)c(=O)n2C	-38.9%	2.4%	2.2%	-0.6%	7.1%	-0.6%
CC(OC(=O)c1ccccc1Br)C(=O)Nc1nc(-c2cccc([N+](=O)[O-])c2)cs1 (stereo not given)	-33.7%	10.3%	-1.2%	-19.1%	26.9%	-0.6%
COc1ccccc1CNC(=S)NCc1ccc(Cl)cc1	i	-27.8%	-1.4%	-13.1%	10µM*	-2.7%
CC(=O)Nc1ccc(S(=O)(=O)Nc2nc3ccccc3nc2Nc2ccc(O)c(C(=O)O)c2)cc1	-18.7%	3.9%	-12.4%	-14.4%	3.0%	-0.4%
COc1ccc(Cl)cc1NC(=O)CN(C(=O)c1ccco1)C1CCCCC1	-4.9%[57.5 µM]	3.7%	-9.2%	1.0%	10µM*	-3.4%
CCCCCC(=O)N1C[C@H](n2cc(COC(=O)c3ccccc3)nn2)[C@@H](O)C[C@@H]1c1ccc(C)cc1	-52.3%	-14.3%	.	.	10µM*	-4.0%
CC(=O)c1c(C)[nH]c(C(=O)N2CCN(c3ccccn3)CC2)c1C	-3.3%	-0.6%	-0.8%	4.5%	6.7%	-4.7%
Cc1cc(C(=O)COC(=O)c2cccc(O)c2)c(C)n1C1CC1	-51.5%	14.4%	2.8%	-96.1%	?	-1.1%
Cc1cc(C)c(O)c(NC(=S)NC(=O)Cc2ccccc2)c1	i	-5.9%	-6.3%	-13.4%	?	-11.4%
CC(=O)N1CCc2c(sc3c2c(=O)n(-c2ccccc2)c(=O)n3CC(=O)Nc2ccccc2)C1	-39.4%	-0.1%	-5.3%	33.9%	0.1%	.
O=C(Nc1ccccc1)N1CCc2c([nH]c3ccccc23)C1C(F)(F)F (stereo not given)	-52.1%	8.3%	2.5%	15.2%	2.82µM*	1.8%
CC(C)C[C@@H](NC(=O)[C@@H](COC(C)(C)C)NC(=O)[C@H](Cc1ccc(O)cc1)NC(=O)[C@@H](CO)NC(=O)[C@@H](Cc1c[nH]c2ccccc12)NC(=O)[C@@H](Cc1cnc[nH]1)NC(=O)[C@@H]1CCC(=O)N1)C(=O)N[C@H](CCCN=C(N)N)C(=O)N1CCC[C@H]1C(=O)NNC(N)=O	.	.	.	.	.	-1.3%
COc1ccc(CN(C(=S)Nc2ccccc2)C2CC(=O)N(c3ccc(Cl)cc3)C2=O)cc1 (stereo not given)	-61.4%[57.5 µM]	?	0.2%	-34.7%	?	-2.2%
C=CC[C@H](CC(=O)N(CCO)Cc1ccccc1)C(=O)NC[C@@H](OC(=O)[C@@H](CC=C)Cc1ccc(F)cc1)c1ccccc1	-21.5%	-25.4%	-8.6%	15.2%	3.16µM*	-4.6%
COc1ccccc1-c1cc(NCc2cnc(C)cn2)ncn1	.	.	20µM*	.	.	.
N#CCCN1CCN(Cc2cc(-c3ccccc3)ccc2O)CC1	15.8µM*	-13.6%	-2.6%	-9.2%	0.0%	-9.3%
C=CCNC(=S)N/N=C/c1ccc(C(C)(C)C)cc1	-6.8%	?	-13.3%	-14.8%	3.55µM*	11.7%
Cc1cccc(NS(=O)(=O)c2ccc3c(c2)n(C)c(=O)n3C)c1C	-13.5%	0.8%	1.6%	3.6%	1.0%	.
CCN(CC)c1ccc(N=Nc2nn(C)c(C)c2[N+](=O)[O-])cc1	-24.8%	4.47µM*	-3.9%	-17.9%	6.4%	18.1%
COc1cc(/C=N/Nc2nc(N3CCCCC3)nc(N3CCCCC3)n2)ccc1OC(=O)c1ccco1	.	.	1.4%	.	.	.
SMILES	PTHR1 ag	HEK293 tox	GCN5L2 inh	RGS4 inhibitor	GLP1R inv ag	GLP-1R agonist
COc1ccc2ccccc2c1CN1CCN(C(=O)c2ccccc2)CC1	i	-7.8%	-5.7%	-26.1%	10µM*	-2.6%
O=C(Nc1ccc(Cl)cc1)c1sccc1-n1cccc1	i	1.6%	-8.3%	1.3%	4.47µM*	16.2%
CCN(C(=O)CSc1nnnn1C)C1CCCCC1	-22.0%	-5.9%	-2.2%	-19.2%	17.4%	-4.3%
CCOc1ccc(N2CC(O)Cn3c2nc2c3c(=O)n(CCCc3ccccc3)c(=O)n2C)cc1 (stereo not given)	i	-32.7%	-11.1%	-0.8%	5.62µM*	2.0%
CC(C)(Sc1ccc(CCN(CCCCC2CCCCC2)C(=O)NC2CCCCC2)cc1)C(=O)O	-18.6%	-4.2%	12.6µM*	26.7µM*!	-20.9%	7.0%
OC(Cc1ccccc1Br)c1ncc(-c2cccc(C(F)(F)F)c2)[nH]1 (stereo not given)	-47.4%	-29.4%	.	.	10µM*	1.1%
CC(C)NC(=S)N/N=C/c1c[nH]c2ccccc12	-12.6%	10µM*	-7.4%	-35.7%	?	21.2%
CCCCCC(=O)N1C[C@@H](n2cc(-c3ccc(F)cc3)nn2)[C@H](O)C[C@@H]1c1ccc(C)cc1	-92.9%	-27.5%	.	.	?	5.4%
CCCCCCSc1ccc([C@H]2N[C@@](CC(C)C)(C(=O)OC)[C@H]3C(=O)N(CC)C(=O)[C@@H]23)cc1	i	-16.0%	-0.1%	-10.1%	-6.8%	9.3%
CCOC(=O)c1cnc2ccc(OCC)cc2c1Nc1ccc(OCc2ccccc2Cl)cc1	-3.4%	7.5%	-7.5%	-6.1%	?	.
CC(C)CNC(=S)N1CCN(C(c2ccccc2)c2ccccc2)CC1	-11.1%	-11.4%	-6.4%	-30.1%	2.82µM*	3.0%
COc1cccc(-c2cnc(C(O)c3cccc(F)c3)[nH]2)c1 (stereo not given)	i	-1.3%	.	.	-10.6%	4.9%
FC(F)(F)c1ccccc1-c1ccc2nncn2c1	i	-3.1%	.	.	28.2%	-0.5%
Cc1cccc(N2CCN(C(=O)Cn3ncc4c3-c3cc(C)ccc3OC4)CC2C)c1 (stereo not given)	-20.0%	-12.0%	-5.5%	19.4%	11.2µM*	.
Cc1nc(NC(=O)C(C)(C)C)sc1-c1nc(N)sc1-n1cc(-c2ccccc2)nn1	i	1.6%	.	.	25.1%	4.0%
COc1ccccc1C(=O)COC(=O)c1ccccc1O	-13.3%	-1.7%	-1.5%	-3.4%	-17.4%	11.8%
CN(c1cccc(NC(=O)CN(c2ccc(F)cc2)S(C)(=O)=O)c1)S(C)(=O)=O	i	-1.8%	0.8%	26.9%	15.9%	-0.9%
COc1ccc2oc(C(=O)OCC(=O)N(Cc3ccccc3)C(C)C)c(C)c2c1	-18.9%	3.0%	-4.7%	4.6%	11.2µM*	15.4%
